How the values were obtained:
[1] = molecular target: Tyrosine-protein kinase CSK (Homo sapiens) (UniProt P41240); settings: at 1 µM;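 note: each value is an averaged inhibition reading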
[2] = molecular target: T1, Discoidin domain-containing receptor 2 (Homo sapiens) (UniProt Q16832); settings: at 0.1 µM
T1 sequence (whole entry): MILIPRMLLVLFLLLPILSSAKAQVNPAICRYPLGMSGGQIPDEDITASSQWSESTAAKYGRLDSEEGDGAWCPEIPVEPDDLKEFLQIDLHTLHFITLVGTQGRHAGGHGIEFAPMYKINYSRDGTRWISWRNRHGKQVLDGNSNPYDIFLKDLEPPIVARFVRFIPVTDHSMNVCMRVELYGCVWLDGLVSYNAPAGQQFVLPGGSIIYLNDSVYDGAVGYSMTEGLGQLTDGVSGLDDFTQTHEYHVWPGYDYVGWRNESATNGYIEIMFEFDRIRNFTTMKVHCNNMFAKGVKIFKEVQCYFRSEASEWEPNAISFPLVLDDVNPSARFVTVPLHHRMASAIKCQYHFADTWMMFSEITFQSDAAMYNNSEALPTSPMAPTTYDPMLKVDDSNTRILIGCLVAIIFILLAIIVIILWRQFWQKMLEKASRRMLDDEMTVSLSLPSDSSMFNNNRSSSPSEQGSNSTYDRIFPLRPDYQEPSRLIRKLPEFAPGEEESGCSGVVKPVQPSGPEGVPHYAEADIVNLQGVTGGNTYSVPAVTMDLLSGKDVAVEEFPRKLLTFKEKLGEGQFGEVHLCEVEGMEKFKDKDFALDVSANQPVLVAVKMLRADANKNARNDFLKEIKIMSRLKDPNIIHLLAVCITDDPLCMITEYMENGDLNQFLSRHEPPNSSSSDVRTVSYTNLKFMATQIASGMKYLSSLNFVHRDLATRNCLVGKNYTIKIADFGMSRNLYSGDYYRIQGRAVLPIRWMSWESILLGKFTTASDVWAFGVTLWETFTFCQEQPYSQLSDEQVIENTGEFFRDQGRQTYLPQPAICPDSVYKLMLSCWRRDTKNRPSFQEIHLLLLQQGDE

[3] = molecular target: T1, Discoidin domain-containing receptor 2 (Homo sapiens); settings: at 1 µM
[4] = molecular target: Epidermal growth factor receptor (Homo sapiens) (UniProt P00533); settings: at 0.1 µM
Chain of Epidermal growth factor receptor (Homo sapiens) (P00533 whole entry): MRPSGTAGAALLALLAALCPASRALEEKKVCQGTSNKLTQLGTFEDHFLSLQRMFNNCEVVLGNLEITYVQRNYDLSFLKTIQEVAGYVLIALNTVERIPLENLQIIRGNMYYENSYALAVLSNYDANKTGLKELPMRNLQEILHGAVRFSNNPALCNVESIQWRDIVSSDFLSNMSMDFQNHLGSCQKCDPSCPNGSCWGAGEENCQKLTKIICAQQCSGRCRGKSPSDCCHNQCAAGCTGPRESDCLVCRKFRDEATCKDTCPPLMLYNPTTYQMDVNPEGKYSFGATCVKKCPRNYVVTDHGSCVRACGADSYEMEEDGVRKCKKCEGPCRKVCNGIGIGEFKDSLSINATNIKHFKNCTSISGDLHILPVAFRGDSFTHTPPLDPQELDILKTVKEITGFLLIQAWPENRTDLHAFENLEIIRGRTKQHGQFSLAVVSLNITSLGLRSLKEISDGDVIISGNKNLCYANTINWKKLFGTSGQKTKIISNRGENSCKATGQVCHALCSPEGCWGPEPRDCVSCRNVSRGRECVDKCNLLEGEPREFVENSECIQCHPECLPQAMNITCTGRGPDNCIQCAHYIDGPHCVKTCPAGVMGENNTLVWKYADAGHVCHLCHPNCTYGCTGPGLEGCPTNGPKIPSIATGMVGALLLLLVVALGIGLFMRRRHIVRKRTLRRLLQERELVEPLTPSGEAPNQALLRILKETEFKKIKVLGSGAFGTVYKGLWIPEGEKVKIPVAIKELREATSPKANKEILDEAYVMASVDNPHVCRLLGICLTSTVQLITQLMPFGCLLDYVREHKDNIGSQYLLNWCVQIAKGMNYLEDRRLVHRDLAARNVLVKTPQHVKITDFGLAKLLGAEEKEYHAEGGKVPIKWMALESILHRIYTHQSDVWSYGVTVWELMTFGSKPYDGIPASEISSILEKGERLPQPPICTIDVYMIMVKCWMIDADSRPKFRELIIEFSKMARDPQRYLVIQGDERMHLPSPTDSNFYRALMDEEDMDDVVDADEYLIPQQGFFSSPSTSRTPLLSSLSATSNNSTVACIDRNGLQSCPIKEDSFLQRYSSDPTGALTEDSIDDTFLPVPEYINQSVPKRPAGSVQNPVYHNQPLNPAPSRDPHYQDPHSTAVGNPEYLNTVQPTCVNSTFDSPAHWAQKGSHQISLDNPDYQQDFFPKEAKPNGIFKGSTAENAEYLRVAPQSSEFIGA

[5] = molecular target: Epidermal growth factor receptor (Homo sapiens) (UniProt P00533); settings: at 1 µM
[6] = system: Epidermal growth factor receptor (Homo sapiens), P00533 [L858R]; settings: at 0.1 µM
Chain of Epidermal growth factor receptor (Homo sapiens), P00533 [L858R] (P00533 whole entry L858R): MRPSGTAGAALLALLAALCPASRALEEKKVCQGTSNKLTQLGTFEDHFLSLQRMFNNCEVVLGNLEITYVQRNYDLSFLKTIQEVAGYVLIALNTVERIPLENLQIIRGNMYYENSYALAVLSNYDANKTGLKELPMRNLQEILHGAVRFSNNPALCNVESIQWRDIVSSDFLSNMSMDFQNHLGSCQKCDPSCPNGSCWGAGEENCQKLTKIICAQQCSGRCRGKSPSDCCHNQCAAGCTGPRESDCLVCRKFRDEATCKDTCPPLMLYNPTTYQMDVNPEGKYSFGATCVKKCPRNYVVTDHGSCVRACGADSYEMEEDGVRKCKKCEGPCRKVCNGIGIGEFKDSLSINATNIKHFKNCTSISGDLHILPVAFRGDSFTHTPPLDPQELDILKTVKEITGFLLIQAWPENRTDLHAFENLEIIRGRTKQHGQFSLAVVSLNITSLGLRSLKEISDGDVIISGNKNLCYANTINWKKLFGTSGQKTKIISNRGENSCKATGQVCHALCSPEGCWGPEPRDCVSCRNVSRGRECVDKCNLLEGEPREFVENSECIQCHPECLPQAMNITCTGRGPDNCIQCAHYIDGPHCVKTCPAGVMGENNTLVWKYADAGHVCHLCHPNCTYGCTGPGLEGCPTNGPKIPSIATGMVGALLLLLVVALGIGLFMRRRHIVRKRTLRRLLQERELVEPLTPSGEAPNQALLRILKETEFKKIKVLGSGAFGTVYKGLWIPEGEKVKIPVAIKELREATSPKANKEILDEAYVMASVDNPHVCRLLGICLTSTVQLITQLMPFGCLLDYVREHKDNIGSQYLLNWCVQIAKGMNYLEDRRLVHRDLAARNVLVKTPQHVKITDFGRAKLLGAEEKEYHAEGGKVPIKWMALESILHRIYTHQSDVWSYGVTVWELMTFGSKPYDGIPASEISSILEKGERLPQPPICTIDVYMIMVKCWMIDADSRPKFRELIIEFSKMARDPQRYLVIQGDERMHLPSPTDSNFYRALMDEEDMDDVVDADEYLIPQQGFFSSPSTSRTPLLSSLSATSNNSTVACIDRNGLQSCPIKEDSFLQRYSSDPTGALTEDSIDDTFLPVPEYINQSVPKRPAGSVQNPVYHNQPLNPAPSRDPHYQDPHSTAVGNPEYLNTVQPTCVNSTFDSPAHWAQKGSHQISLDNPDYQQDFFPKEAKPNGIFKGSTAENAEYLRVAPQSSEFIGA

[7] = system: Epidermal growth factor receptor (Homo sapiens), P00533 [L858R]; settings: at 1 µM
[8] = system: Epidermal growth factor receptor (Homo sapiens), P00533 [L861Q]; settings: at 0.1 µM
[9] = system: Epidermal growth factor receptor (Homo sapiens), P00533 [L861Q]; settings: at 1 µM
[10] = system: Epidermal growth factor receptor (Homo sapiens), P00533 [T790M]; settings: at 0.1 µM
Chain of Epidermal growth factor receptor (Homo sapiens), P00533 [T790M] (P00533 whole entry T790M): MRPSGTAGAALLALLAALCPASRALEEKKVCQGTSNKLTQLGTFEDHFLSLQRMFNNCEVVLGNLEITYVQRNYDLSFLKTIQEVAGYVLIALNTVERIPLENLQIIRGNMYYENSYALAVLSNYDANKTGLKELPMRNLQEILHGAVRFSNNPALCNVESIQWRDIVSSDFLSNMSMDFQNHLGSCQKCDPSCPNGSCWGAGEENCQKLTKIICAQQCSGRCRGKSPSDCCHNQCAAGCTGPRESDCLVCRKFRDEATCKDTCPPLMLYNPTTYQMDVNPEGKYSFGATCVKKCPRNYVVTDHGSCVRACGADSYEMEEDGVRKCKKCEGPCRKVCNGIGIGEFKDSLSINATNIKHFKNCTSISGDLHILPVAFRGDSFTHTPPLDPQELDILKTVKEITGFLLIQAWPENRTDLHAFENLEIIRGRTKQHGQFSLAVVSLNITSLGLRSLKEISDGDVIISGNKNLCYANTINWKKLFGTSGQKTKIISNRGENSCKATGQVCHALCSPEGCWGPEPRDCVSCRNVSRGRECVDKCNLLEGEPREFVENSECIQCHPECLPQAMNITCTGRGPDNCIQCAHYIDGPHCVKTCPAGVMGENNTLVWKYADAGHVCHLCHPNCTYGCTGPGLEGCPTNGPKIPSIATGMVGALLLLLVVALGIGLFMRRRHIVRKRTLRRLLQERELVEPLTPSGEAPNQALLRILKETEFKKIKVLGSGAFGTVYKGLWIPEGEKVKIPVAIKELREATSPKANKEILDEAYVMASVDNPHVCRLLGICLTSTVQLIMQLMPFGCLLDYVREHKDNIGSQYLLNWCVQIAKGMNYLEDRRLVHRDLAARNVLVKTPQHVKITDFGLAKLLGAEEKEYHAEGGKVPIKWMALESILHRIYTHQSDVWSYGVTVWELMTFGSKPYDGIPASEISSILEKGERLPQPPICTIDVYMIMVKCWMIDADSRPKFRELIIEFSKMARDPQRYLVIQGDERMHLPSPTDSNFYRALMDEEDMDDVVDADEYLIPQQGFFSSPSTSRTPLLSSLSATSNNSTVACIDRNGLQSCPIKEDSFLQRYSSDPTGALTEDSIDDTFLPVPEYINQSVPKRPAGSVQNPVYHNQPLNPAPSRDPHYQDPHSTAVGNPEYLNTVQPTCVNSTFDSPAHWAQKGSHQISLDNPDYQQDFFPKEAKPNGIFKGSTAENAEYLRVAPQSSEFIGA

[11] = system: Epidermal growth factor receptor (Homo sapiens), P00533 [T790M]; settings: at 1 µM
[12] = system: Epidermal growth factor receptor (Homo sapiens), P00533 [L858R,T790M]; settings: at 0.1 µM
[13] = system: Epidermal growth factor receptor (Homo sapiens), P00533 [L858R,T790M]; settings: at 1 µM
[14] = molecular target: Ephrin type-A receptor 2 (Homo sapiens) (UniProt P29317); settings: at 0.1 µM
[15] = molecular target: Ephrin type-A receptor 2 (Homo sapiens) (UniProt P29317); settings: at 1 µM
[16] = molecular target: T2, Ephrin type-A receptor 3 (Homo sapiens) (UniProt P29320); settings: at 0.1 µM
T2 sequence (whole entry): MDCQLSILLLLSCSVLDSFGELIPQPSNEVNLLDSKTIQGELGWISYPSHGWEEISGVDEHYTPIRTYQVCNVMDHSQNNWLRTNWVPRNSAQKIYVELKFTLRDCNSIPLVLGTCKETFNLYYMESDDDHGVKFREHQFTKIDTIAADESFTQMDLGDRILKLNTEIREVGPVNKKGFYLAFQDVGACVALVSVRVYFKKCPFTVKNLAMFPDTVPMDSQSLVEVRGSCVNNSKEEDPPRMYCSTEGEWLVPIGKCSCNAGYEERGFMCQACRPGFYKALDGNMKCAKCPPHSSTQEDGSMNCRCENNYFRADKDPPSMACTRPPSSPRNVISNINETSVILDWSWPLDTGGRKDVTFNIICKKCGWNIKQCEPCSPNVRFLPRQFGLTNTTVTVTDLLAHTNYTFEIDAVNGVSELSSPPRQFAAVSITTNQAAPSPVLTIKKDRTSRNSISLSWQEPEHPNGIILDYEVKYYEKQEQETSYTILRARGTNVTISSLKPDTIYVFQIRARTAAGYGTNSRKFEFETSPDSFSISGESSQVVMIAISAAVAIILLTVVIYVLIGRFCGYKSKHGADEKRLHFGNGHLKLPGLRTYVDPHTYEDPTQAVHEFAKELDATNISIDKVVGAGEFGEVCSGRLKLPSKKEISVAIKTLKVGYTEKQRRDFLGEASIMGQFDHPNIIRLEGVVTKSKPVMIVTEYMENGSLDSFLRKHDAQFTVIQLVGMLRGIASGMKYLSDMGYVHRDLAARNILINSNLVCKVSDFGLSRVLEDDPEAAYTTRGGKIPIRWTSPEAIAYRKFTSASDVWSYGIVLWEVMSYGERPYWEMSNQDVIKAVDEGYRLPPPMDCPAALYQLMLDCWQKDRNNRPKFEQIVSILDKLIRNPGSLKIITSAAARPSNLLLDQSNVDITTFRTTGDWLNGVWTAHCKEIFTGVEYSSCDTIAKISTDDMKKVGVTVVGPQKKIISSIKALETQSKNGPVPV

[17] = molecular target: T2, Ephrin type-A receptor 3 (Homo sapiens); settings: at 1 µM
[18] = molecular target: Ephrin type-A receptor 4 (Homo sapiens) (UniProt P54764); settings: at 0.1 µM
Chain of Ephrin type-A receptor 4 (Homo sapiens) (P54764 whole entry): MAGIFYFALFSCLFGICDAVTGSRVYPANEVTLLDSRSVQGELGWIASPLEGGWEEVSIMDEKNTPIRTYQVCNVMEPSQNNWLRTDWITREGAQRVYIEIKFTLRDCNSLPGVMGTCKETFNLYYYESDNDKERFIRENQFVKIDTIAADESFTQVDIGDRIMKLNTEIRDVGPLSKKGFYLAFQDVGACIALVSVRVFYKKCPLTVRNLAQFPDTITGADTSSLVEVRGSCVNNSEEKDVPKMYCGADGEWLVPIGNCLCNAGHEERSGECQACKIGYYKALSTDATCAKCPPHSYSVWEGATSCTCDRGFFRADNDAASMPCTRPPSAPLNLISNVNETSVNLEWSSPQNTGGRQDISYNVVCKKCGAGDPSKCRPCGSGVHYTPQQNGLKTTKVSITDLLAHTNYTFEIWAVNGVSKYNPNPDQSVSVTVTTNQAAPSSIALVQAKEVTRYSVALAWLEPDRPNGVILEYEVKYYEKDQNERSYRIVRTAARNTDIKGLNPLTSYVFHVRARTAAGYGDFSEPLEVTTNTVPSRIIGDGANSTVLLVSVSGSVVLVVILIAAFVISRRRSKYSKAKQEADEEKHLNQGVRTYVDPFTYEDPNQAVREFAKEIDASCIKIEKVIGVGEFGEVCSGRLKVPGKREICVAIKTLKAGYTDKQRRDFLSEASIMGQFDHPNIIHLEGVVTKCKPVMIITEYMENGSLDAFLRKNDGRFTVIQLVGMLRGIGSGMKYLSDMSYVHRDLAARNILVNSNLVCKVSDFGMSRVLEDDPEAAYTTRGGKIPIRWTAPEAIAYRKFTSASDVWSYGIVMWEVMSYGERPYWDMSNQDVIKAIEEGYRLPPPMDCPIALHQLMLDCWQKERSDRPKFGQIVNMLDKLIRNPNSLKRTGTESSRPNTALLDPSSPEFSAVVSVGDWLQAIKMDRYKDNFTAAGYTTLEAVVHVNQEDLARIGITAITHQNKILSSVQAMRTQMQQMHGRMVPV

[19] = molecular target: Ephrin type-A receptor 4 (Homo sapiens) (UniProt P54764); settings: at 1 µM
[20] = molecular target: T3, Ephrin type-B receptor 2 (Homo sapiens) (UniProt P29323); settings: at 0.1 µM;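 note: reported as mean inhibition of EPHB2, from the GSK PKIS dataset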
T3 sequence (whole entry): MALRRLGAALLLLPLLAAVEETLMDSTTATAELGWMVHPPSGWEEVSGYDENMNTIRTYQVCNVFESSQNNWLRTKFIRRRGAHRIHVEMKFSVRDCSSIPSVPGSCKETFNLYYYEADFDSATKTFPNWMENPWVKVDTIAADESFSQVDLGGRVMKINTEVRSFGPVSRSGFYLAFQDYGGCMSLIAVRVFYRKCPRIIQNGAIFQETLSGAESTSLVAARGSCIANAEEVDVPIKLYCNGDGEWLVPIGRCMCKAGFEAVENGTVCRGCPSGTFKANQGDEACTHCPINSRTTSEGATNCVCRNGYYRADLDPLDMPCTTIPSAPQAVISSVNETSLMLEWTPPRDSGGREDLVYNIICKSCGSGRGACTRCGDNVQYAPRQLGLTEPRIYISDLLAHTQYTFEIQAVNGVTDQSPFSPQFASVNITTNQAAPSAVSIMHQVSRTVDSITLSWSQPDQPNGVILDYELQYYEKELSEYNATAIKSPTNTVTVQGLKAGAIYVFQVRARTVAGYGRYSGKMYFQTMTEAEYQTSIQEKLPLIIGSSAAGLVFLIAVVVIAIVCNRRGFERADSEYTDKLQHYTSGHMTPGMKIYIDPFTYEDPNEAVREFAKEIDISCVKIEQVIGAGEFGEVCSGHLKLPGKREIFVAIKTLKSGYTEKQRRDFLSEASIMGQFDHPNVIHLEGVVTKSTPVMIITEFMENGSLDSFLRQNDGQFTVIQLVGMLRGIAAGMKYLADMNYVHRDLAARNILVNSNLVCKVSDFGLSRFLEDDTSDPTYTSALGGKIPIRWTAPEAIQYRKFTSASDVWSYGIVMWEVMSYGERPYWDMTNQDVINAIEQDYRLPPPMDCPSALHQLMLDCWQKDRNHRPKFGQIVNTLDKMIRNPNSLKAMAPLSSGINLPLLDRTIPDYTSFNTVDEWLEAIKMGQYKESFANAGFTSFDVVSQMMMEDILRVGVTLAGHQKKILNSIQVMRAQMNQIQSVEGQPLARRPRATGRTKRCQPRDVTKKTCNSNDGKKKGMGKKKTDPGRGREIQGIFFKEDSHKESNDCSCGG

Chain of Tyrosine-protein kinase CSK (Homo sapiens) (P41240 2-450 limits assumed): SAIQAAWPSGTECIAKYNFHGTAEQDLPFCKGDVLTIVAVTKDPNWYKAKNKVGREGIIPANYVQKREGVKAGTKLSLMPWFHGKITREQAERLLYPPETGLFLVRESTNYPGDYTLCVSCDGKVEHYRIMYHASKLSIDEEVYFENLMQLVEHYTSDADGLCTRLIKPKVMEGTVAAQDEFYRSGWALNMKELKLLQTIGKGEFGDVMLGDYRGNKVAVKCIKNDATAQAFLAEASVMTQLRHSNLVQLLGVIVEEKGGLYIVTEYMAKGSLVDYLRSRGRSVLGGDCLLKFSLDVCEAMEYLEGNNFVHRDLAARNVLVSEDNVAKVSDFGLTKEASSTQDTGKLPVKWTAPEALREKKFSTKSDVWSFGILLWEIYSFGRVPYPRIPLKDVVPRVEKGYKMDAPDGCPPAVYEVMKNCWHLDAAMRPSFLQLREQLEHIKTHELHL

| SMILES | inhibition [1] | inhibition [2] | inhibition [3] | inhibition [4] | inhibition [5] | inhibition [6] | inhibition [7] | inhibition [8] | inhibition [9] | inhibition [10] | inhibition [11] | inhibition [12] | inhibition [13] | inhibition [14] | inhibition [15] | inhibition [16] | inhibition [17] | inhibition [18] | inhibition [19] | inhibition [20] |
| --- | --- | --- | --- | --- | --- | --- | --- | --- | --- | --- | --- | --- | --- | --- | --- | --- | --- | --- | --- | --- |
| CCc1nccc2c1nc(-c1nonc1N)n2CC | -3.01% | 1.17% | 2.38% | 6.7% | 7.54% | 0.22% | -2.09% | -1.13% | -0.05% | -1.16% | -1.27% | -0.81% | 1.48% | 0.61% | 0.69% | -0.26% | 1.46% | 0.87% | -5.92% | -5.8% |
| O=C(NCC1CC1)c1ccc(-c2cccc(C(=O)NC3CC3)c2)cc1 | -3.57% | 4.92% | 7.61% | 1.39% | 0.85% | 2.42% | -2.6% | -0.16% | -2.26% | 0.88% | -1.31% | -1.91% | 3.8% | 2.47% | 1.67% | 2.75% | 4.67% | 4.89% | -0.51% | 6.78% |
| NS(=O)(=O)c1ccc(N/N=C2\C(=O)Nc3ccc(C(=O)NCCCn4ccnc4)cc32)cc1 | 6.51% | 0.72% | 1.93% | 3.44% | 5.59% | 0.2% | 6.95% | 1.73% | 5.08% | 2.53% | 5.05% | 1.54% | 4.72% | 0.32% | 2.41% | 1.95% | 4.65% | 9.78% | 18.2% | 5.33% |
| O=C(Nc1n[nH]c2cc(-c3ccccc3)ccc12)C1CC1 | 4.74% | 1.43% | 5.94% | 3.06% | 6.49% | 2.84% | 5.13% | 4.05% | 0.82% | 2.65% | 4.64% | 2.81% | 3.37% | 1.75% | 3.8% | 5.17% | 6.3% | 6.13% | 18.9% | 6.68% |
| COc1cccc(/C=N/Nc2ncnc3c2cnn3-c2cccc(OC)c2)c1 | 3.91% | 1.34% | 2.5% | 1.31% | 2.97% | 2.05% | 8.79% | 1.95% | 4.05% | 0.54% | 2.12% | 2.14% | 2.04% | -1.3% | -1.94% | 1.72% | 3.83% | 6.9% | 9.69% | 8.19% |
| Fc1ccc(-c2ncn(C3CCNCC3)c2-c2ccnc(Oc3ccc(Oc4ccccc4)cc3)n2)cc1 | 3.28% | 2.83% | 14.8% | 2.08% | 4.02% | -0.18% | 11.3% | 2.06% | 6.3% | 1.46% | 4.11% | 1.7% | 6.06% | 1.86% | 1.01% | 2.44% | 4.03% | 6.9% | 7.87% | 7.52% |
| COc1ccc2ncn(-c3cc(O[C@H](C)c4ccccc4Cl)c(C(N)=O)s3)c2c1 | 4.14% | 1.2% | 0.87% | -5.57% | -2.35% | 0.76% | 6.08% | 3.26% | 1.91% | 1.16% | 1.63% | 1.69% | 4.57% | -1.86% | -2.71% | -1.12% | 1.39% | 6.03% | 9.66% | 6.75% |

From ChEMBL document CHEMBL1961873, “Compounds: GSK PKIS; Assays: Nanosyn kinase panel” (2012)
